# Laboratory results from ChEMBL document CHEMBL3433997, “St. Jude Leishmania screening dataset” (2016).
# “And” between values parts separate entries of the source, which are not always exact repeats. Equal entries are not always repeated.
# Target: Solute carrier family 2, facilitated glucose transporter member 1 (Homo sapiens) (UniProt P11166)
# Test: ST_JUDE_LEISH: Cytotoxicity at 2uM final concentration against transgenic Leishmania Mexicana promastigotes LmGLUT1 that are glucose transport deficient and complemented with the human glucose transporter GLUT1. Activity is measured by DNA content using SYBR green in vitro
# Format: functional
# Solute carrier family 2, facilitated glucose transporter member 1 (Homo sapiens), sequence (P11166 whole entry): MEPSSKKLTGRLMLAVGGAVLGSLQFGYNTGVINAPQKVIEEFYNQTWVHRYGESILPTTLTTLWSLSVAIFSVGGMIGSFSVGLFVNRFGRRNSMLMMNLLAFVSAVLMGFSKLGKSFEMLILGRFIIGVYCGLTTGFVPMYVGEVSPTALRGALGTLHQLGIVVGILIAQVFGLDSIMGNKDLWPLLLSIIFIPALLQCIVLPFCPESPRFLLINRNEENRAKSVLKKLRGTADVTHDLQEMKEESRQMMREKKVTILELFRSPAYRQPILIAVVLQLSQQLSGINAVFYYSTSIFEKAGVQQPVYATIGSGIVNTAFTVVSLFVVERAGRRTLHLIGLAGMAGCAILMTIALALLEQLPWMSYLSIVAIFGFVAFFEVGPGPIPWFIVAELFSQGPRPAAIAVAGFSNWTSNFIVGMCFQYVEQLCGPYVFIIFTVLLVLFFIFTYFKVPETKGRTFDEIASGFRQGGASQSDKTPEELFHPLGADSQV
row,SMILES,inhibition
1,O=C(N[C@H]1CCN(Cc2ccc(OC3CCN(Cc4ccccc4)CC3)c(Cl)c2)C1)c1ccc(Cl)c(Cl)c1,0.44%
2,COC(=O)c1ccc2[nH]cc(C3CCN(CCC4CCN(C(=O)/C=C/c5ccc(Cl)c(Cl)c5)CC4)CC3)c2c1,6.59%
3,COc1ccc(CNCc2cccc(-c3ccc(-c4nc5cccc(C)c5[nH]4)s3)c2)cc1,3.18%
4,O=C(NCCCCCN1CCC(c2c[nH]c3ccccc23)CC1)c1ccc(-c2cccnc2)cc1,1.86%
5,COc1cc(F)c2ncc(Cl)c([C@H](O)CN3CCC(NCc4cc5c(cn4)OCCO5)CC3)c2c1,7.62%
6,CC(C)[C@@H](C(=O)NCc1cccc(C(F)(F)F)c1)N1C(=O)CCC1C(=O)Nc1ccc([N+](=O)[O-])cc1 (stereo not given in full),2.24%
7,Cc1ccc2nc(-c3ccc(C(=O)NC4CCN(Cc5ccccc5)CC4)cc3)[nH]c2c1C,11.5%
8,O=C(NCCCN(Cc1ccc(F)cc1)c1ccccn1)C(c1cc2ccccc2o1)N1CCN(C(c2ccccc2)c2ccccc2)CC1 (stereo not given),3.35%
9,Cc1cc(-c2ccc(NC(=O)Nc3ccc4nccc(N5CCN(C)CC5)c4c3)cc2C)cc(C)n1,7.15%
10,COc1ccc(-c2ccccc2CNc2nc(NCCc3ccc(O)cc3)nc(N3CCNCC3)n2)cc1,-2.91%
11,COc1ccc2nccc([C@@H](O)CN3CCC(NCc4cn5cc(F)ccc5n4)CC3)c2c1,2.06%
12,Fc1cccc(Nc2nc(NCCc3ccc(Cl)cc3)nc(Nc3cccc(F)c3)n2)c1,2.39%
13,COc1ccc(CN2CCC(N3CC(c4ccccc4)(c4ccccc4)OCC3=O)C2)c(O)c1 (stereo not given),-1.54%
14,COc1ccc(CN(C)CCCCc2ccc(NC(=O)COc3cccc4sc5ccccc5c(=O)c34)cc2)cc1OC,1.62%
15,COc1cccc(C(=O)NCCc2cccc(Cl)c2)c1OCc1ccccc1,0.04%
16,CC(C)COc1ccc(C(O)C(CN2CCCCC2)c2ccccc2)cc1 (stereo not given),5.44%
17,CCOC(=O)Nc1cc(-c2csc(N=C(N)N)n2)cc([N+](=O)[O-])c1,0.23%
18,COc1ccc(CC2(c3ccc(F)cc3)N=C(N)N(CCCc3cccnc3)C2=O)cc1 (stereo not given),2.7%
19,CCOc1ccc(-c2nonc2NC(=O)c2ccccc2F)cc1OCC,-0.17%
20,Cc1cccc2nc(-c3ccc(-c4ccc(NC(=O)Nc5ccc(F)c(F)c5F)cc4)s3)[nH]c12,1.26%

row,SMILES,inhibition
1,CN1CCCc2ccc(NC(=O)Nc3ccc(Cl)c(Cl)c3)cc2C1,-0.95%
2,COc1cc(F)c2ncc(Cl)c(CCN3CCC(NCc4cc5c(cn4)OCCO5)CC3)c2c1,28.4%
3,COc1ccc2ncc(F)c(CCN3CCC[C@H](CNCc4ccc5c(n4)NC(=O)CS5)C3)c2n1,5.76%
4,Oc1cccc(-c2nc3cc(C4=NC5CCCCC5N4)ccc3[nH]2)c1 (stereo not given),3.58% and 0.07%
5,NC1CCCN(Cc2ccc(-c3ccc(-c4nc5cc(F)ccc5[nH]4)s3)cc2)C1 (stereo not given),2.77%
6,O=C(/C=C/c1ccc(Cl)c(Cl)c1)NCCCCCN1CCC(NC(=O)NC2CCCCCC2)CC1,-0.58%
7,O=S(=O)(NCCCN1CCOCC1)c1ccc2nccc(Nc3ccc(Oc4ccccc4)cc3)c2c1,-1.16%
8,Oc1ccc2[nH]c(-c3cccs3)nc2c1CN1CCC(N2CCCC2)CC1,3.78%
9,O=C(c1cccc(-c2cccc(-c3nc4cc(F)ccc4[nH]3)c2)c1)N1CCCCC1CN1CCC(O)C1 (stereo not given),0.52%
10,CC(C)(C)c1ccc(CN2CCC(CNC(=O)c3cc(-c4ccccc4Cl)cs3)C2)cc1 (stereo not given),0.49%
11,O=C(Nc1ccc(Cl)c(C(F)(F)F)c1)N[C@H]1CCN(CCCCCNC(=O)C2CC2c2ccc(Cl)c(Cl)c2)C1 (stereo not given in full),-1.57%
12,N#Cc1ccccc1C1CCN(C2CCC(Nc3cc(-c4cccnc4)ccn3)CC2)CC1 (stereo not given),2.02%
13,CN(C(=O)Nc1ccc(F)cc1)C1CCN(CCCCCNC(=O)/C=C/c2ccc(Cl)c(Cl)c2)CC1,1%
14,CC(C)c1ccc2[nH]c(C(=O)NC3CCC(N4CCCc5ccc(C#N)cc5C4)CC3)cc2c1 (stereo not given),3.48%
15,Oc1ccc(CN2Cc3ccccc3OC3(CCN(Cc4c[nH]c5cnccc45)CC3)C2)cc1,-0.29%
16,Cc1ccc(CON2C(=N)N=C(N)NC2(C)C)cc1C,4.78%
17,COc1cc(Cc2cnc(N)nc2N)cc(OCCCCC2SC(=O)NC2=O)c1OC (stereo not given),2.3%
18,O=C(NCc1cc2c(cc1Cl)OCO2)c1ccc(CNC2CCN(Cc3ccccc3)CC2)cc1,0.15%
19,Cn1cccc1C(=O)Nc1cccc(-c2nn3ccccc3c2-c2ccnc(Nc3ccc4c(c3)OCCO4)n2)c1,4.74%
20,CS(=O)(=O)c1ccc2[nH]c(-c3cc(-c4cccc(F)c4)cnc3N)nc2c1,5.71%
